# Measured values published in paper PMC11062922 (Nature Chemical Biology, 2023).
# Where two headings read alike, the source gives them in different places.
# Key:
# Design in all cases: species or system human, MV4-11 + K-562 + COLO205 + SK-N-BE2 + OVCAR-8
# ATM = conditions: read-out: apparent Kd, n = 1
# ATR = conditions: read-out: apparent Kd; compound concentrations: 100 nM and 1000 nM (sheet 'Samples'), CATDS: 8.9801947735964505E-2; n = 1
# DJA1 = tested on: T1, DJA1; conditions: read-out: apparent Kd; compound concentrations: 100 nM and 1000 nM (sheet 'Samples'), CATDS: 8.0242865429316204E-2; n = 1
# T1 construct: gene DNAJA1
# MTOR = conditions: read-out: apparent Kd, n = 1
# NLK = conditions: read-out: apparent Kd; compound concentrations: 100 nM and 1000 nM (sheet 'Samples'), CATDS: 7.3825275535159302E-2; n = 1
# PIK3C2A = conditions: read-out: apparent Kd; compound concentrations: 100 nM and 1000 nM (sheet 'Samples'), CATDS: 6.5272193721358701E-2; n = 1
# PIK3CA = conditions: read-out: apparent Kd, n = 1
# PRKAG2 = conditions: read-out: apparent Kd, n = 1
# PTK6 = conditions: read-out: apparent Kd, compound concentrations: 100 nM and 1000 nM (sheet 'Samples'), n = 1
# RAB14 = conditions: read-out: apparent Kd; compound concentrations: 100 nM and 1000 nM (sheet 'Samples'), CATDS: 6.8441155991484606E-2; n = 1
# STK16 = conditions: read-out: apparent Kd; compound concentrations: 100 nM and 1000 nM (sheet 'Samples'), CATDS: 0.118413696953623; n = 1
# AKT3 = conditions: read-out: apparent Kd; compound concentrations:100 nM and 1000 nM (sheet 'Samples'); n = 1
# DCTPP1 = conditions: read-out: apparent Kd; compound concentrations:100 nM and 1000 nM (sheet 'Samples'); n = 1
# NQO1 = conditions: read-out: apparent Kd; compound concentrations:100 nM and 1000 nM (sheet 'Samples'); n = 1
# PRKAG1 = conditions: read-out: apparent Kd; compound concentrations:100 nM and 1000 nM (sheet 'Samples'); n = 1
# AKT2 = conditions: read-out: apparent Kd; compound concentrations: 100 nM and 1000 nM (sheet 'Samples'), CATDS: 0.175578596413346; n = 1
# MAP2K2 = conditions: read-out: apparent Kd; compound concentrations: 100 nM and 1000 nM (sheet 'Samples'), CATDS: 0.187838411723944; n = 1
# PLK1 = conditions: read-out: apparent Kd, compound concentrations: 100 nM and 1000 nM (sheet 'Samples'), n = 1
# RIOK2 = conditions: read-out: apparent Kd, n = 1
# STK26 = conditions: read-out: apparent Kd; compound concentrations: 100 nM and 1000 nM (sheet 'Samples'), CATDS: 0.193816418498372; n = 1
# FECH = conditions: read-out: apparent Kd; compound concentrations: 100 nM and 1000 nM (sheet 'Samples'), CATDS: 0.190744919400651; n = 1
# PRKACG = conditions: read-out: apparent Kd, n = 1
# GAK = conditions: read-out: apparent Kd; compound concentrations:100 nM and 1000 nM (sheet 'Samples'); n = 1
# MAPK10 = conditions: read-out: apparent Kd; compound concentrations:100 nM and 1000 nM (sheet 'Samples'); n = 1
# MYLK3 = conditions: read-out: apparent Kd; compound concentrations:100 nM and 1000 nM (sheet 'Samples'); n = 1
# PLK4 = conditions: read-out: apparent Kd; compound concentrations:100 nM and 1000 nM (sheet 'Samples'); n = 1
# SIK2 = conditions: read-out: apparent Kd; compound concentrations:100 nM and 1000 nM (sheet 'Samples'); n = 1
# TNIK = conditions: read-out: apparent Kd; compound concentrations:100 nM and 1000 nM (sheet 'Samples'); n = 1
# CDK16 = conditions: read-out: apparent Kd; compound concentrations:100 nM and 1000 nM (sheet 'Samples'); n = 1
# CDK17 = conditions: read-out: apparent Kd; compound concentrations:100 nM and 1000 nM (sheet 'Samples'); n = 1
# CDK6 = conditions: read-out: apparent Kd; compound concentrations:100 nM and 1000 nM (sheet 'Samples'); n = 1
# CDK9 = conditions: read-out: apparent Kd; compound concentrations:100 nM and 1000 nM (sheet 'Samples'); n = 1
# CDKL5 = conditions: read-out: apparent Kd; compound concentrations:100 nM and 1000 nM (sheet 'Samples'); n = 1
# GSK3A = conditions: read-out: apparent Kd, n = 1
# GSK3B = conditions: read-out: apparent Kd; compound concentrations:100 nM and 1000 nM (sheet 'Samples'); n = 1
# ICK = conditions: read-out: apparent Kd; compound concentrations:100 nM and 1000 nM (sheet 'Samples'); n = 1
# PIM2 = conditions: read-out: apparent Kd; compound concentrations:100 nM and 1000 nM (sheet 'Samples'); n = 1
# MTHFD1 = conditions: read-out: apparent Kd; compound concentrations: 100 nM and 1000 nM (sheet 'Samples'), CATDS: 0.40947747984703597; n = 1
# AURKB = conditions: read-out: apparent Kd, compound concentrations: 100 nM and 1000 nM (sheet 'Samples'), n = 1
# FLT3 = conditions: read-out: apparent Kd; compound concentrations: 100 nM and 1000 nM (sheet 'Samples'), CATDS: 0.27070299273409698; n = 1
# PIK3CD = conditions: read-out: apparent Kd; compound concentrations: 100 nM and 1000 nM (sheet 'Samples'), CATDS: 0.42834866623309398; n = 1
# RPS6KA4 = conditions: read-out: apparent Kd; compound concentrations: 100 nM and 1000 nM (sheet 'Samples'), CATDS: 0.19604885233209601; n = 1
# CAMK2B = conditions: read-out: apparent Kd; compound concentrations: 100 nM and 1000 nM (sheet 'Samples'), CATDS: 0.10460822503909301; n = 1
# EIF2AK1 = conditions: read-out: apparent Kd; compound concentrations: 100 nM and 1000 nM (sheet 'Samples'), CATDS: 6.5022580640831398E-2; n = 1
# MAP2K5 = conditions: read-out: apparent Kd; compound concentrations: 100 nM and 1000 nM (sheet 'Samples'), CATDS: 0.13171106930199999; n = 1
# MAP3K4 = conditions: read-out: apparent Kd; compound concentrations: 100 nM and 1000 nM (sheet 'Samples'), CATDS: 6.3313755179161796E-2; n = 1
# MAP4K2 = conditions: read-out: apparent Kd; compound concentrations: 100 nM and 1000 nM (sheet 'Samples'), CATDS: 8.0363217180658503E-2; n = 1
# MAP4K3 = conditions: read-out: apparent Kd; compound concentrations: 100 nM and 1000 nM (sheet 'Samples'), CATDS: 7.0061337897802001E-2; n = 1
# NEK2 = conditions: read-out: apparent Kd; compound concentrations: 100 nM and 1000 nM (sheet 'Samples'), CATDS: 7.0707362303254903E-2; n = 1
# RIPK3 = conditions: read-out: apparent Kd; compound concentrations: 100 nM and 1000 nM (sheet 'Samples'), CATDS: 5.9468743018389697E-2; n = 1
# STK3 = conditions: read-out: apparent Kd; compound concentrations: 100 nM and 1000 nM (sheet 'Samples'), CATDS: 6.0873779479402902E-2; n = 1
# STK4 = conditions: read-out: apparent Kd; compound concentrations: 100 nM and 1000 nM (sheet 'Samples'), CATDS: 7.2736683737858396E-2; n = 1
# YES1 = conditions: read-out: apparent Kd; compound concentrations: 100 nM and 1000 nM (sheet 'Samples'), CATDS: 8.4422564435587905E-2; n = 1
# [1] = compound concentrations:100 nM and 1000 nM (sheet 'Samples')
smiles,measurement,setting,value
Fc1ccc(-c2ncn(CCCN3CCOCC3)c2-c2ccccn2)cc1 [SB-211742],potency estimated from few doses,"ATM; compound concentrations: 100 nM and 1000 nM (sheet 'Samples'), CATDS: 0.213303269988698",181 nM
same,potency estimated from few doses,ATR,854 nM
same,potency estimated from few doses,DJA1,1130 nM
same,potency estimated from few doses,"MTOR; compound concentrations: 100 nM and 1000 nM (sheet 'Samples'), CATDS: 0.10171258605148099",648 nM
same,potency estimated from few doses,NLK,1420 nM
same,potency estimated from few doses,PIK3C2A,2110 nM
same,potency estimated from few doses,"PIK3CA; compound concentrations: 100 nM and 1000 nM (sheet 'Samples'), CATDS: 0.22105458504596001",172 nM
same,potency estimated from few doses,"PRKAG2; compound concentrations: 100 nM and 1000 nM (sheet 'Samples'), CATDS: 7.5904360676084706E-2",1310 nM
same,potency estimated from few doses,PTK6; CATDS: 7.5402432247591605E-2,1330 nM
same,potency estimated from few doses,RAB14,1790 nM
same,potency estimated from few doses,STK16,479 nM
CC(C)NC(=O)N1CC[C@H](NC2=Nc3cc(F)ccc3N(CC(F)F)c3ccc(Cl)cc32)C1 [NVS-PAK1-1],potency estimated from few doses,AKT3,1760 nM
same,potency estimated from few doses,DCTPP1,2220 nM
same,potency estimated from few doses,NQO1,1340 nM
same,potency estimated from few doses,PRKAG1,1740 nM
C[C@@H](Oc1cc(-n2cnc3ccc(NC(=O)NC(C)(C)C)cc32)sc1C(N)=O)c1ccccc1Cl [GSK346294A],potency estimated from few doses,AKT2,2320 nM
same,potency estimated from few doses,MAP2K2,1980 nM
same,potency estimated from few doses,PLK1; CATDS: 0.29940463058405897,851 nM
same,potency estimated from few doses,"RIOK2; compound concentrations: 100 nM and 1000 nM (sheet 'Samples'), CATDS: 0.18243724402643599",2120 nM
same,potency estimated from few doses,STK26,1850 nM
COc1cccc(COc2cc(-n3cnc4ccccc43)sc2C(N)=O)c1 [GW804482X],potency estimated from few doses,"ATM; compound concentrations: 100 nM and 1000 nM (sheet 'Samples'), CATDS: 0.32091008376932201",210 nM
same,potency estimated from few doses,FECH,558 nM
same,potency estimated from few doses,"PIK3CA; compound concentrations: 100 nM and 1000 nM (sheet 'Samples'), CATDS: 0.27121911823644002",277 nM
same,potency estimated from few doses,PLK1; CATDS: 0.15646266136602699,938 nM
same,potency estimated from few doses,"PRKACG; compound concentrations: 100 nM and 1000 nM (sheet 'Samples'), CATDS: 0.152371623335085",1020 nM
COc1ccc2[nH]c3c4[nH]c5ccc(OC)cc5c4c4c(c3c2c1)C(=O)NC4=O [GW296115X],potency estimated from few doses,ATM; [1],204 nM
same,potency estimated from few doses,GAK,543 nM
same,potency estimated from few doses,MAPK10,1050 nM
same,potency estimated from few doses,MTOR; [1],741 nM
same,potency estimated from few doses,MYLK3,834 nM
same,potency estimated from few doses,PIK3CA; [1],254 nM
same,potency estimated from few doses,PLK4,581 nM
same,potency estimated from few doses,PRKACG; [1],655 nM
same,potency estimated from few doses,PRKAG1,1550 nM
same,potency estimated from few doses,PRKAG2; [1],1670 nM
same,potency estimated from few doses,SIK2,923 nM
same,potency estimated from few doses,TNIK,1700 nM
CN1CCC(C(=O)Nc2n[nH]c3nc(-c4ccc(O)cc4)c(Br)cc23)CC1 [SB-732881],potency estimated from few doses,AKT3,1640 nM
same,potency estimated from few doses,CDK16,565 nM
same,potency estimated from few doses,CDK17,914 nM
same,potency estimated from few doses,CDK6,1480 nM
same,potency estimated from few doses,CDK9,400 nM
same,potency estimated from few doses,CDKL5,852 nM
same,potency estimated from few doses,GSK3A; [1],3.34 nM
same,potency estimated from few doses,GSK3B,10.4 nM
same,potency estimated from few doses,ICK,1230 nM
same,potency estimated from few doses,PIM2,1660 nM
same,potency estimated from few doses,RIOK2; [1],2210 nM
Cn1cc(C2=C(c3cn(C)c4cc(C(N)=O)ccc34)C(=O)NC2=O)c2ccccc21 [RO0319317-000],potency estimated from few doses,"ATM; compound concentrations: 100 nM and 1000 nM (sheet 'Samples'), CATDS: 0.45876429377403",142 nM
same,potency estimated from few doses,"GSK3A; compound concentrations: 100 nM and 1000 nM (sheet 'Samples'), CATDS: 0.228409862678119",860 nM
same,potency estimated from few doses,MTHFD1,175 nM
O=C1Nc2ccccc2/C1=C1\CCc2cc(O)ccc21 [GR105659X],potency estimated from few doses,AURKB; CATDS: 0.205313587385097,856 nM
same,potency estimated from few doses,FLT3,446 nM
same,potency estimated from few doses,PIK3CD,199 nM
same,potency estimated from few doses,RPS6KA4,977 nM
Cn1cc(-c2ccc3c(c2)CCN3C(=O)Cc2ccccc2Cl)c2c(N)ncnc21 [GSK2608885A],potency estimated from few doses,AURKB; CATDS: 9.3884210166783694E-2,825 nM
same,potency estimated from few doses,CAMK2B,685 nM
same,potency estimated from few doses,EIF2AK1,1790 nM
same,potency estimated from few doses,MAP2K5,478 nM
same,potency estimated from few doses,MAP3K4,1920 nM
same,potency estimated from few doses,MAP4K2,1110 nM
same,potency estimated from few doses,MAP4K3,1490 nM
same,potency estimated from few doses,NEK2,1460 nM
same,potency estimated from few doses,PTK6; CATDS: 9.6831640225396698E-2,781 nM
same,potency estimated from few doses,RIPK3,2280 nM
same,potency estimated from few doses,STK3,2130 nM
same,potency estimated from few doses,STK4,1370 nM
same,potency estimated from few doses,YES1,1000 nM
